From PubChem BioAssay AID1698 (The Scripps Research Institute Molecular Screening Center, 2009)
The other results are listed elsewhere or left out. Values without a mark were called inactive. Active and inactive are the calls of the source.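 How the source made its calls: active means activation above the solvent-only control wells' mean plus 3 SD (cut at about 11% in these data); inactive means the rest.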

Target: Neuropeptide Y receptor type 2 (Homo sapiens) (UniProt P49146)
Test: NPY-Y2 direct agonists without NPY, counter-screen for NPY-Y1 potentiator project, cell-based, fluorescence (AID 1698);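 further: 0% = DMSO with isoproterenol and 100% = 40 nM NPY maximal response; agonism lowers cAMP so well fluorescence drops in active wells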
Details: HEK293 Y2-CNGC, membrane potential fluorescence, agonist mode; at 3.6 µM; hits give high values

Sequence of Neuropeptide Y receptor type 2 (Homo sapiens) (P49146 whole entry, looked up): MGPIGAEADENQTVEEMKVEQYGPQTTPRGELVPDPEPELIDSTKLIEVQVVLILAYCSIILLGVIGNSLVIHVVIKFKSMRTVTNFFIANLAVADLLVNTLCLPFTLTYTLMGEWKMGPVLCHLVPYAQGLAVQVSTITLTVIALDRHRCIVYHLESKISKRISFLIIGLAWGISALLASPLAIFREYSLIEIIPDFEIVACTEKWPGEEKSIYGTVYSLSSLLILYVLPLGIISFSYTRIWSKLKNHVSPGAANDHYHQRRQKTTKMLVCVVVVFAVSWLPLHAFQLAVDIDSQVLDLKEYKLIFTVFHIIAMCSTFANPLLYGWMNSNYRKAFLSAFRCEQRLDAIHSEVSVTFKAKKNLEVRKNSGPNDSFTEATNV

| Compound | activation |
| --- | --- |
| O=[N+]([O-])c1cc(Cl)cc(/C=N/NC(=S)Nc2cc(S(=O)(=O)N3CCOCC3)ccc2Cl)c1O | 63.2% (active) |
| CSc1nc(-c2ccco2)nn1C(=O)c1ccccc1Cl | 26% (active) |
| CC(=O)c1ccc(NC(=O)C2CC(=O)Nc3nc4ccccc4n32)cc1 (stereo unspecified) | 34.2% (active) |
| CC1=C/C(=N\OS(=O)(=O)c2ccccc2)C=CC1=O | 26.8% (active) |
| Cc1cccc(OCC(O)CN2CCN(CCN3C(=O)c4cccc5cccc(c45)C3=O)CC2)c1C (stereo unspecified) | 63% (active) |
| COC(=O)c1sc(-c2ccc(C(C)(C)C)cc2)cc1NC(=O)/C=C/C(=O)O | 22.8% (active) |
| O=C(c1cccs1)N1CCN(C(=O)N2CCOCC2)CC1 | -9.63% |
| CCn1c2ccccc2c2cc(NC(=O)Nc3ccc([N+](=O)[O-])cc3C)ccc21 | 23.4% (active) |
| N#Cc1ccc(C(=O)Nc2nc(-c3cccs3)c(C(=O)C(F)(F)F)s2)cc1 | 0.24% |
| COCCn1nnnc1C(c1ccccc1Cl)N1CCN(c2ccccc2OC)CC1 (stereo unspecified) | 6.66% |
| O=C(Nc1ccccc1C(F)(F)F)c1cc(-c2ccc(O)cc2)on1 | -2.58% |
| COC(=O)c1ccc(NC(=O)CN(c2ccc(C)cc2)S(=O)(=O)c2c(C)n[nH]c2C)cc1 | 47% (active) |
| Cc1ccccc1NCC(=O)N/N=C\c1ccc([N+](=O)[O-])s1 | 39.5% (active) |
| CN1C(=O)c2ccccc2C(C(=O)NCCCN2CCCC2)C1c1c[nH]c2ccccc12 (stereo unspecified) | -0.28% |
| O=C1/C(=C/c2coc3ccc(O)cc3c2=O)SC(=S)N1c1ccccc1 | 15.2% (active) |
| O=C(Nc1ccc2c(c1)CCC2)c1cccc(S(=O)(=O)Nc2ccccc2Cl)c1 | 10.3% (active) |
